Experiment [1] can be described thus: qHTS assay to identify small molecule agonists of the vitamin D receptor (VDR) signaling pathway - cell viability counter screen (AID 743224; active = well fitted curve in the direction sought with a large enough effect in the repeat runs; an effect the other way counts as inactive or inconclusive; note: series mostly up to about 63 µM; % is set by controls: 0 for no effect and ±100 for the full control effect; nearly all actives have a fitted effect of over 50% in size). The essentials:
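Cells: VDR-bla, 2,000/well, settled 4 h. Treatment: compounds in DMSO, 16 h, 37C/5% CO2. Readout: CellTiter-Glo luminescence after 30 min RT.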

The nature of experiment [2]: qHTS assay to identify small molecule antagonists of the vitamin D receptor (VDR) signaling pathway - cell viability counter screen (AID 743225; active = well fitted curve in the direction sought with a large enough effect in the repeat runs; an effect the other way counts as inactive or inconclusive; note: % is set by controls: 0 for no effect and ±100 for the full control effect; nearly all actives have a fitted effect of over 50% in size). The essentials: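 Cytotoxicity toward the VDR-bla HEK 293T line was scored by ATP-based CellTiter-Glo luminescence, read in the wells already used for the beta-lactamase readout after 16 h compound treatment under 3 nM 1-alpha,25-dihydroxyvitamin D3 stimulation.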
(In general: In qHTS, concentration-response curves come from the screen itself.)

Experiment [3] is described as follows: qHTS assay to identify small molecule agonists of the NFkB signaling pathway (AID 1159509; active = well fitted curve in the direction sought with a large enough effect in the signal ratio in the repeat runs, not every such curve was filed as active; the % refers to the signal ratio; note: series mostly up to about 61 µM; % is set by controls: 0 for no effect and ±100 for the full control effect). In short, it runs like this: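 Readout: FRET fluorescence, 405 nm excitation, 460/530 nm emission; beta-lactamase expression disrupts FRET. Cells: ME-180 stably carrying NF-kB-driven bla reporter. Compound exposure 5 hr, 37 C, 5% CO2.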
A short description of experiment [4]: qHTS assay to identify small molecule agonists of the NFkB signaling pathway - cell viability counter screen (AID 1159515). Note: series mostly up to about 61 µM; % is set by controls: 0 for no effect and ±100 for the full control effect; nearly all actives have a fitted effect of over 55% in size. The essentials:
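Cells are seeded (2,000 NFkB-bla ME-180 per well), rested overnight, and dosed with DMSO-dissolved compounds for 5 hr at 37 C. Viability is then read by CellTiter-Glo luminescence after 30 min at room temperature.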

The nature of experiment [5]: qHTS assay to identify small molecule agonists of the endoplasmic reticulum stress response signaling pathway (AID 1159516; active = well fitted activation curve with a large enough effect in the signal ratio in the repeat runs, not every such curve was filed as active; the % refers to the signal ratio; note: % is set by controls: 0 for no effect and ±100 for the full control effect). The essentials:
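Cells are seeded at 1,500 per well and incubated overnight. Compounds in DMSO are added for 5 hr at 37 C, then beta-lactamase FRET substrate for 2 hr at room temperature, and fluorescence at 460 and 530 nm is measured.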

A short description of experiment [6]: qHTS assay to identify small molecule agonists of the endoplasmic reticulum stress response signaling pathway - cell viability counter screen (AID 1159517).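 Note: HeLa cells carrying an ER stress response element beta-lactamase reporter; series mostly up to about 61 µM; % is set by controls: 0 for no effect and ±100 for the full control effect; nearly all actives have a fitted effect of over 50% in size.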 The essentials:
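Cytotoxicity of test compounds toward ESRE-bla HeLa cells was assessed after 5 hr exposure. The luminescent CellTiter-Glo signal was measured 30 min after reagent addition.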

Experiment [7] can be described thus: qHTS assay to identify small molecule antagonists of the retinoid-related orphan receptor gamma (ROR-gamma) signaling pathway - cell viability counter screen (AID 1159520; active = well fitted curve in the direction sought with a large enough effect in the repeat runs; an effect the other way counts as inactive or inconclusive; note: % is set by controls: 0 for no effect and ±100 for the full control effect; nearly all actives have a fitted effect of over 50% in size). The essentials: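 Tet-on ROR gamma CHO cells (1,000/well) were plated 4 hr, given compounds in DMSO for 2 hr at 37 C, then induced with 1 uM final doxycycline for 16 hr. Viability was read as ATP by CellTiter-Glo luminescence after 30 min.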

The target in experiment [8] is Nuclear receptor ROR-gamma (Homo sapiens) (UniProt P51449). Briefly: qHTS assay to identify small molecule antagonists of the retinoid-related orphan receptor gamma (ROR-gamma) signaling pathway (AID 1159521; active = well fitted curve in the direction sought with a large enough effect in the repeat runs; an effect the other way counts as inactive or inconclusive; note: nearly all actives have a fitted effect of over 50% in size; note: potency is the fitted concentration of half-maximal effect;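 for activity change, negative = inhibition: CHO cells with doxycycline inducible ROR-gamma driving an RORE luciferase reporter; top concentration of the series differs between compounds; % is set by controls: 0 for no effect and ±100 for the full control effect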). The essentials: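 Readout: ONE-Glo luciferase luminescence, 30 min at room temperature. System: Tet-on RORγ CHO, RORE-LUC. Sequence: compound 2 h, doxycycline 1 uM final, 16 h at 37 C.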

The nature of experiment [9]: qHTS assay to identify small molecule agonists of the AP-1 signaling pathway - cell viability counter screen (AID 1159525). Note: nearly all actives have a fitted effect of over 55% in size. In short, it runs like this: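 Each titration point was normalised to DMSO and tetra n-octyl ammonium bromide controls. The read was Cell Titer Glo luminescence after 30 min at RT, following 5 h compound exposure of ME-180 AP-1-bla cells at 37 °C.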

Experiment [10] can be described thus: qHTS assay to identify small molecule agonists of the AP-1 signaling pathway (AID 1159526). Note: % is set by controls: 0 for no effect and ±100 for the full control effect.

From PubChem BioAssay (Tox21) come the findings set out here.

Results filed as inconclusive are left out. Values without a mark were called inactive. Active and inactive are the calls of the source. Unless noted, calls come from the whole dose curve.

On to `CO[C@@H]1[C@@H](O[C@@H]2O[C@H](C)[C@@H](O[C@H]3C[C@@](C)(O)[C@@H](O)[C@H](C)O3)[C@H](N(C)C)[C@H]2O)[C@@H](CC=O)C[C@@H](C)[C@@H](O[C@@H]2CC[C@H](N(C)C)[C@@H](C)O2)/C=C/C=C/C[C@@H](C)OC(=O)C[C@H]1OC(C)=O`, for which the compound was classed as inactive in experiment [1], in [2], in experiment [3], in experiment [4], in experiment [5] and in [6]. For the same compound, in [9], the outcome was inactive. Moreover, the Potency entry in experiment [7], in [8] and in experiment [10] was “inactive” each time.

`COc1cccc([C@H](O)C2CCN(CCc3ccc(F)cc3)CC2)c1OC`: the compound was classed as inactive in experiment [1], in [2], in experiment [3], in [4], in experiment [5] and in experiment [6]. In [9], the result was inactive. Moreover, the Potency result in experiment [7] and in experiment [10] was “inactive” in each case.

Regarding `c1ccc(CN(Cc2ccccc2)Cc2ccccc2)cc1`, the compound was classed as inactive in experiment [2], in [3], in experiment [4], in experiment [5], in experiment [6] and in [9]. The Potency entry in experiment [7], in [8] and in experiment [10] was “inactive” in each case.

For the compound `O=C1OC(=O)C2CC=CCC12` (configuration not stated), the call in [1], in [2], in [3], in experiment [4], in experiment [5] and in experiment [6] was inactive. Besides, the compound was called inactive in experiment [9]. Further, the Potency result in experiment [7] and in experiment [10] was “inactive” each time.

With `C=C[Si]1(C)O[Si](C)(C=C)O[Si](C)(C=C)O[Si](C)(C=C)O1` (configuration not stated), the outcome in experiment [2], in experiment [3], in experiment [4], in [5], in [6] and in [9] was inactive. For the same compound, the Potency result in experiment [7], in [8] and in experiment [10] was “inactive” each time.

As to `CCN(CC)CC(=O)OCC(=O)[C@@]1(O)CC[C@H]2[C@@H]3CCC4=CC(=O)CC[C@]4(C)[C@H]3[C@@H](O)C[C@@]21C`, the outcome in [1], in [2], in [3], in [4], in experiment [5] and in experiment [6] was inactive. For the same compound, the call in experiment [9] was inactive. The Potency entry in experiment [7], in [8] and in [10] was “inactive” throughout.

Take `COC=O`: the figures for the viability change, negative = cytotoxic in experiment [2] and in experiment [9] were 18% [at 6.95 µM] and 12.8% [at 6.97 µM], respectively. The activation was 0.465% [at 6.95 µM] in experiment [3], -0.899% [at 6.95 µM] in experiment [5] and -1.7% [at 6.97 µM] in [10]. Further, the activity, negative = cytotoxic in [4] was -3.71% [at 6.95 µM]. Besides, the activity change, negative = cytotoxicity in experiment [6] was -18.1% [at 6.95 µM]. In addition, in [7], the activity, negative = cytotoxicity is -1.04% [at 8.39 µM]. Moreover, the activity change, negative = inhibition in experiment [8] was -0.709% [at 8.39 µM].

As for `CC1(C)[C@@H]2CC[C@]3(C2)[C@@H]1C(=O)CCC3(C)C`, the compound was classed as inactive in experiment [1], in [2], in experiment [3], in experiment [4], in [5] and in experiment [6]. Also, in experiment [9], the compound was classed as inactive. Besides, the Potency result in [7] and in experiment [8] was “inactive” each time.

Turning to `O=C(c1ccc(Cl)cc1)c1ccc(Cl)cc1`, the compound was classed as inactive in experiment [1], in [2], in [3], in [4], in [5] and in experiment [6]. Also, the compound was classed as inactive in experiment [9]. Also, the Potency result in [7] and in [10] was “inactive” each time.

Take `c1ccc(CCNc2nc(-c3ccccc3)cs2)cc1`: the result in [1], in [2], in experiment [3], in experiment [4], in experiment [5] and in experiment [6] was inactive. In experiment [9], the outcome was inactive. Moreover, the Potency result in experiment [7] and in [8] was “inactive” each time.

Turning to `CCC(=O)O[C@@H]1C[C@H]2CC[C@]1(C)C2(C)C`, the result in experiment [1], in experiment [3], in experiment [4], in experiment [5], in [6] and in experiment [9] was inactive. Moreover, the Potency result in experiment [7] and in [8] was “inactive” throughout.

As for `CCCCCCCCCCCCCCCCC(=O)O`, the call in experiment [1], in [2], in experiment [3], in experiment [4], in [5] and in experiment [6] was inactive. The compound was called inactive in experiment [9]. The Potency entry in [7] and in experiment [8] was “inactive” each time.

Regarding `CC1=C(C)C(=O)C(C(CCCCCC(=O)O)c2ccccc2)=C(C)C1=O` (configuration not stated), the compound was called inactive in experiment [1], in experiment [2], in experiment [3], in experiment [4], in experiment [5] and in experiment [6]. The result in experiment [9] was inactive. In addition, the Potency result in experiment [7], in experiment [8] and in experiment [10] was “inactive” each time.

For `O=[N+]([O-])c1ccccc1CCO`, the compound was classed as inactive in [1], in [2], in [3], in experiment [4], in experiment [5] and in [6]. In addition, the outcome in experiment [9] was inactive. The Potency entry in experiment [7] and in experiment [10] was “inactive” throughout.

For the compound `C[Si](C)(C)O[Si](C)(C)O[Si](C)(C)C`, the compound was called inactive in experiment [1], in experiment [2], in experiment [3], in experiment [4], in [5] and in experiment [6]. Further, the compound was called inactive in [9]. Moreover, the Potency entry in [7] and in experiment [10] was “inactive” in each case.

As to `O=Cc1ccc(Cl)c([N+](=O)[O-])c1`, the compound was classed as inactive in [1], in [2], in [3], in experiment [4], in [5] and in experiment [6]. Moreover, the compound was called inactive in experiment [9]. For the same compound, the Potency result in experiment [7] and in [10] was “inactive” throughout. Moreover, the Potency in experiment [8] was 54.5 µM (active).

On to `O=C(N[C@@H](Cc1ccccc1)[C@@H](O)C(=O)N1C[C@@H](O)[C@@H](O)C1)c1cc2cc(Cl)ccc2[nH]1`, for which the call in experiment [1], in experiment [2], in experiment [3], in experiment [4], in [5] and in experiment [6] was inactive. Further, in [9], the call was inactive. In addition, the Potency entry in experiment [7], in [8] and in experiment [10] was “inactive” in each case.
